For assay [1], the system named is Plasmodium falciparum Sir2 (PF13_0152, Sir2A). Description: pfSir2 binders on small-molecule microarrays, primary screen, biochemical, small-molecule microarray, 635 nm fluorescence (AID 1098).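 Also: score merges spot fluorescence intensity with its signal-to-noise ratio.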 As to conditions: small-molecule microarray binding, fluorescence 635 nm; higher = more signal.
Assay [2] can be described thus: small-molecule microarray binders of probe aDKK1, primary screen, biochemical, biotinylated probe, 635/667 nm fluorescence (AID 1099).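 Also: score merges 667nm spot fluorescence with signal to noise across triplicate slides.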 As to conditions: higher = more signal.
Assay [3] is described as follows: small-molecule microarray binders of probe aCHRDL2, primary screen, biochemical, biotinylated probe, 635/667 nm fluorescence (AID 1100). As to conditions: higher = more signal.
The nature of assay [4]: splicing luciferase reporter signal modulators, primary screen, spliceosome inhibition project, cell-based, HEK293, splice +/- reporter (AID 1101).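 Also: HEK293 cells carrying a splicing-competent luciferase reporter gene; test concentration not given here.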 The following applies: luminescence, 24 h, higher = more signal, called active from +8 up or from −8 down.
The target of assay [5] is Fibroblast growth factor 10 (Homo sapiens) (UniProt O15520). Description: FGF10 binders on small-molecule microarrays, primary screen, biochemical, small-molecule microarray, 635 nm fluorescence (AID 1102). As to conditions: FGF10 binding, fluorescence 635 nm, higher = more signal.
In assay [6] the test system is glycogen synthase kinase-3 (GSK3A per assay name; protocol says GSK3B). Description: GSK3 binders on small-molecule microarrays, primary screen, biochemical, small-molecule microarray, 635 nm fluorescence, GSK3A (AID 1103). Also: the record names both GSK3A and GSK3B. The following applies: small-molecule microarray binding, fluorescence 635 nm; higher = more signal.
The target of assay [7] is Epidermal growth factor receptor (Homo sapiens) (UniProt P00533). Description: EGFR binders on small-molecule microarrays, primary screen, biochemical, small-molecule microarray, 635 nm fluorescence (AID 1104).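 Also: score merges 667 nm emission intensity with spot signal to noise over triplicate slides.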 The following applies: EGFR binding, higher = more signal.
Assay [8] deals with Follistatin-related protein 3 (Homo sapiens) (UniProt O95633). Description: FSTL3 binders on small-molecule microarrays, primary screen, biochemical, small-molecule microarray, 635 nm fluorescence (AID 1105).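 Also: score merges emission near 667 nm and signal to noise per printed spot across three slides.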 As to conditions: FSTL3 binding, higher = more signal.
The target of assay [9] is Dickkopf-related protein 1 (Homo sapiens) (UniProt O94907). The assay is described as follows: DKK1 binders on small-molecule microarrays, primary screen, biochemical, small-molecule microarray, 635 nm fluorescence scan (AID 1106).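 Also: score merges emission near 667 nm with signal to noise over three replicate slides.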 The following applies: DKK1 binding, higher = more signal.
Assay [10] has as its system Inhibin beta A chain (activin A). Description: INHBA (activin A) binders on microarrays, primary screen, biochemical, small-molecule microarray, 635 nm fluorescence scan (AID 1107).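 Also: mouse activin A protein probed at 4.33 µg/mL on printed slides; score merges bound-protein fluorescence near 667 nm with spot signal-to-noise.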 As to conditions: small-molecule microarray binding, higher = more signal.
Assay [11] has as its system Human papillomavirus type 1a protein E7 (residues 44-93). Description: HPV1a E7 fragment binders on microarrays, primary screen, biochemical, small-molecule microarray, residues 44-93, 635 nm fluorescence (AID 1108).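 Also: E7 fragment applied at 1 µg/mL in TBST for 1 h at 4 C; score combines spot fluorescence with its signal to noise ratio.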 As to conditions: small-molecule microarray binding, fluorescence 635 nm; higher = more signal.
A short description of assay [12]: modulators of HCV replicon luciferase signal, primary screen, HCV replication inhibitor project, Huh7 cells, luciferase reporter (AID 1109).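 Also: huh7 hepatoma cells harbouring a luciferase neomycin HCV replicon reporter; luciferase luminescence as measure of HCV replicon replication; test concentration not given here.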 As to conditions: 48 h, higher = more signal.
Assay [13] has as its target Left-right determination factor 2 (Homo sapiens) (UniProt O00292). The assay is described as follows: LEFTY2 binders on small-molecule microarrays, primary screen, biochemical, small-molecule microarray, 635 nm fluorescence scan (AID 1110). As to conditions: LEFTY2 binding, higher = more signal.
The target in assay [14] is Calmodulin-1 (Homo sapiens) (UniProt P0DP23). The assay is described as follows: CALM1 binders on microarrays, EGTA buffer, profiling panel, biochemical, small-molecule microarray, Cy5-labelled CALM1 (AID 1111).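 Also: labelled calmodulin applied in Tris saline Tween buffer holding calcium plus EGTA and DTT.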 The following applies: Cy5-CALM1 binding fluorescence, higher = more signal.
Assay [15] has the same target. Description: calcium-bound CALM1 binders on microarrays, profiling panel, artefact control for SMM control-protein annotation, biochemical, small-molecule microarray, Cy5-labelled CALM1, plus calcium (AID 1112).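 Also: score merges spot fluorescence with signal to noise from triplicate slides.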 As to conditions: Cy5-CALM1 binding fluorescence, higher = more signal.
The nature of assay [16]: small-molecule microarray binders of probe aWnt5a, primary screen, biochemical, biotinylated probe, 635/667 nm fluorescence (AID 1113).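 Also: score merges 667 nm fluorescence intensity with signal-to-noise per printed feature.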 The following applies: higher = more signal.
Assay [17] in a line: small-molecule microarray binders of probe aShh, primary screen, biochemical, biotinylated probe, 635/667 nm fluorescence (AID 1114).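 Also: probe is biotin-labelled aShh protein from a stem cell growth factor screen; measures binding of labelled protein to compounds printed on the slide; score merges feature fluorescence at 667 nm with signal-to-noise.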 As to conditions: higher = more signal.
Assay [18] in a line: small-molecule microarray binders of probe aNog, primary screen, biochemical, biotinylated probe, 635/667 nm fluorescence (AID 1115).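 Also: probe is biotinylated aNog protein used at 0.15 µg/mL for 1 h at 4 C; z-score combines 667 nm fluorescence of each spot with its signal to noise.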 The following applies: higher = more signal.
The target of assay [19] is Torsin-1A-interacting protein 1 (Homo sapiens) (UniProt Q5JTV8). Description: LAP1 binders from COS7 cell lysate, primary screen, small-molecule microarray, 635/667 nm fluorescence (AID 1116). As to conditions: COS7-hLAP1 lysate binding, 635 nm fluorescence, higher = more signal.
The target of assay [20] is Alpha-bungarotoxin (Bungarus multicinctus) (UniProt P60615). The assay is described as follows: alpha-bungarotoxin binders on microarray, profiling panel, artefact control for SMM control protein annotation, biochemical, small-molecule microarray, Alexa647 label, 635/667 nm fluorescence (AID 1117). The following applies: alpha-BTX-A647 binding fluorescence, higher = more signal.

Calls of active or inactive are those of the source.

Follistatin-related protein 3 (Homo sapiens), sequence (O95633 whole entry, looked up): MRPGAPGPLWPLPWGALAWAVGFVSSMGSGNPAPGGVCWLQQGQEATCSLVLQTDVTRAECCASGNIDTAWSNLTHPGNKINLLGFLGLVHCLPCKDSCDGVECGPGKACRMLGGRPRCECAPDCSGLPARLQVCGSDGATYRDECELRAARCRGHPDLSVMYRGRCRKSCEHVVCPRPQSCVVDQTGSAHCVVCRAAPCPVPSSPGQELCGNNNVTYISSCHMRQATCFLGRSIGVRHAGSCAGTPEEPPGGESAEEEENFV
Dickkopf-related protein 1 (Homo sapiens), sequence (O94907 whole entry, looked up): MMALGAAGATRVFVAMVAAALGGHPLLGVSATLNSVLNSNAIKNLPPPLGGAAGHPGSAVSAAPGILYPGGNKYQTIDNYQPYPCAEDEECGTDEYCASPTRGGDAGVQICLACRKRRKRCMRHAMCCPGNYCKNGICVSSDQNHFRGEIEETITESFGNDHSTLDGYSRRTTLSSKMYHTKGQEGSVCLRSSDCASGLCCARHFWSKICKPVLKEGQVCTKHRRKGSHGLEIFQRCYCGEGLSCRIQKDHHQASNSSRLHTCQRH
Alpha-bungarotoxin (Bungarus multicinctus), sequence (P60615 whole entry, looked up): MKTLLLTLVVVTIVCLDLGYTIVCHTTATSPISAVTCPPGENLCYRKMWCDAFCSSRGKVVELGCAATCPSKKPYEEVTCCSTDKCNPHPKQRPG
Left-right determination factor 2 (Homo sapiens), sequence (O00292 whole entry, looked up): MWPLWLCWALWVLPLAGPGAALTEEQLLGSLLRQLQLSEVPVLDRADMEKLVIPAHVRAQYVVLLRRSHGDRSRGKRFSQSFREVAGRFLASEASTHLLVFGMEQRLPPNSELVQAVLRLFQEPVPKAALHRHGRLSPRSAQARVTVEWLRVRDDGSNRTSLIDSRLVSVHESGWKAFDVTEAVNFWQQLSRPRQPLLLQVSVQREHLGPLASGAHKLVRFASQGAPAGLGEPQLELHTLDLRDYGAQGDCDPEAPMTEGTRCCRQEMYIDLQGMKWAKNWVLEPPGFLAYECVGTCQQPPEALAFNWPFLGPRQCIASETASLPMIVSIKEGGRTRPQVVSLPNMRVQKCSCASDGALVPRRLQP
Epidermal growth factor receptor (Homo sapiens), sequence (P00533 whole entry, looked up): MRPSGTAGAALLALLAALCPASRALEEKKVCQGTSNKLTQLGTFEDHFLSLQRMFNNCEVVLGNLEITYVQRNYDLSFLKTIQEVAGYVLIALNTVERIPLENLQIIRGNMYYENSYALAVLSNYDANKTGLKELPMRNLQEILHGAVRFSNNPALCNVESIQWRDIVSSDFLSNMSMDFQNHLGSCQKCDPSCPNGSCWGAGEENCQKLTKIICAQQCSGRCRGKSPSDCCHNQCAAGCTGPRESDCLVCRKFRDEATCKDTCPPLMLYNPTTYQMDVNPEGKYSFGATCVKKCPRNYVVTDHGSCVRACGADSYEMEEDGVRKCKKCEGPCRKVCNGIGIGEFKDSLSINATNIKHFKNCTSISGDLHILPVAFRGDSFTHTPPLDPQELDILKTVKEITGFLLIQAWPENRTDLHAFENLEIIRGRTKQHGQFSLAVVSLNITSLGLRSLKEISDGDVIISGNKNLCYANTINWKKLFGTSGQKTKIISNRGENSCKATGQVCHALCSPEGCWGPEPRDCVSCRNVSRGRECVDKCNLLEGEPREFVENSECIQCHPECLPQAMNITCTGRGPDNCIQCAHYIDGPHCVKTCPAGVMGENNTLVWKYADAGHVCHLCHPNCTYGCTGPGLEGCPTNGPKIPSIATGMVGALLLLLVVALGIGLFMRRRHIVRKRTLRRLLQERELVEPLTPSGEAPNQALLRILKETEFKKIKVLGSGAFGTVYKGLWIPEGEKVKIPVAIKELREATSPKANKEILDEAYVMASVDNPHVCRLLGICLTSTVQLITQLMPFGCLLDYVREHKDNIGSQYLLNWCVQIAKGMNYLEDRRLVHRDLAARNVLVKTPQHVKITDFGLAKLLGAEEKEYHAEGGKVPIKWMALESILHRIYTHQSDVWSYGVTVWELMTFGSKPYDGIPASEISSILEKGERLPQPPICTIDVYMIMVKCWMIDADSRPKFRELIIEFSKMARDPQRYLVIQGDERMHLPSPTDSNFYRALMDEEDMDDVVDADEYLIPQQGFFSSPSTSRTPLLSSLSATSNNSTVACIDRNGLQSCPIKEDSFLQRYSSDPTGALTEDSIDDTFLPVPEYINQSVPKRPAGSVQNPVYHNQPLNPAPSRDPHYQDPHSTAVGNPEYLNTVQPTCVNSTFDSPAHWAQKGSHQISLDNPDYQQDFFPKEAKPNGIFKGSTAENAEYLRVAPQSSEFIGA
Torsin-1A-interacting protein 1 (Homo sapiens), sequence (Q5JTV8 whole entry, looked up): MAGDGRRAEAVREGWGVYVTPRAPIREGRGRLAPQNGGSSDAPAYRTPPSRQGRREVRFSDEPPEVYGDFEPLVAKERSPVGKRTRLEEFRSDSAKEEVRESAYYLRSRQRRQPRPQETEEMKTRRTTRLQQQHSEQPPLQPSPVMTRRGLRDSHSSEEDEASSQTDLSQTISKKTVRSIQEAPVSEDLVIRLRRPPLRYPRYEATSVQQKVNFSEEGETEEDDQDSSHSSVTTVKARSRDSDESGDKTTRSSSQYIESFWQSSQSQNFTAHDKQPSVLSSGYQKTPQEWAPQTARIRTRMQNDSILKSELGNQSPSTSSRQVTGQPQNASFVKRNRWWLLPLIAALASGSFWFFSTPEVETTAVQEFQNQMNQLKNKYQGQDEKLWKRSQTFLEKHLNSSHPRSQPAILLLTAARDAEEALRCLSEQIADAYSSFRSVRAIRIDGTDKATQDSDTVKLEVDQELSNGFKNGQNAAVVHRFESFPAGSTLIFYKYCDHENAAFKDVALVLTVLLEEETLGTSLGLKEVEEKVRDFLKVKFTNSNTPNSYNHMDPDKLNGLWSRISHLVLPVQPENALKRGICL
Fibroblast growth factor 10 (Homo sapiens), sequence (O15520 whole entry, looked up): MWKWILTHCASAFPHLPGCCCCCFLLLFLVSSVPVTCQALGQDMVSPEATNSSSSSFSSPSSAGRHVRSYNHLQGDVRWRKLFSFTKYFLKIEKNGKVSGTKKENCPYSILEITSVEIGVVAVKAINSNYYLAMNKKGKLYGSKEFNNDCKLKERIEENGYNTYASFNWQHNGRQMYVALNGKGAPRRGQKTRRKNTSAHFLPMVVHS

For `COC(=O)Cn1c(C(=O)N(C)C)cc2c1C[C@H]1CN(C(=O)c3ccccc3)[C@@](Cc3ccccc3)(C(=O)OC)[C@@H]21`, the composite z-score was 0.272 in assay [1]; 0.605 in [2]; 0.686 in assay [3]; -0.482 in assay [5]; -1.25 in assay [6]; 0.183 in assay [7]. The composite z-score in assay [8] is -0.326; in assay [9], -0.578; in assay [10], 0.865; in [11] it was -1.8; in assay [13], 0.103; in assay [14], 0.371. Besides, the composite z-score was -0.198 in assay [15]; 0.0077 in assay [16]; 0.253 in [17]; -0.354 in [18]; -0.878 in [19]; 0.195 in assay [20]. Moreover, the results for the z-score in assay [4] and in assay [12] were -0.332 (inactive) and -0.0967, respectively.

As for `C=CCOC(=O)[C@H]1[C@@H]2C(=O)O[C@@H](c3ccccc3)[C@@H](c3ccccc3)N2[C@@H](c2ccc(OCCOC(=O)[C@@H]3C[C@@H]4C(=O)N[C@@H](Cc5ccccc5)C(=O)N4[C@@H]3c3ccc(O)cc3)cc2)[C@]12C(=O)Nc1ccc(I)cc12`, the composite z-score in assay [1] is 1.5; in [2], -0.188; in [3], -0.381; in assay [5], 1.31; in [6] it was 0.606; in assay [7] it was 0.654. Further, the composite z-score in [8] was found to be 1.24; in assay [9], 0.825; in [10], 0.684; in [11], 1.27; in assay [13], 0.898; in assay [14] it was 0.367. Besides, the composite z-score in assay [15] is 0.242; in [16] it was -0.152; in assay [17] it was -0.154; in [18], -0.432; in assay [19] it was -0.164; in assay [20], 0.875. Moreover, the z-score in assay [4] was -0.461 (inactive); in assay [12], -1.64.

Take `Cc1ccc(S[C@]2(C(=O)NCC(C)C)CC(=O)N(C(C)C)[C@@H]2c2ccc(CO)cc2I)cc1`: the composite z-score in assay [1] was 0.115; in assay [2], 0.669; in assay [3], 1.28; in assay [5], -0.679; in [6], -1.03; in [7] it was -0.941. For the same molecule, the composite z-score in [8] is -0.573; in assay [9] it was -0.7; in [10] it was 0.256; in assay [11], 0.297; in assay [13], -1.62; in [14], -1.21. Also, the composite z-score is 0.0034 in assay [15]; -0.112 in assay [16]; -0.0035 in assay [17]; -0.131 in [18]; 0.626 in assay [19]; -0.659 in assay [20]. The z-score in assay [4] is -1.14 (inactive); in [12], -0.98.

On to `CC[C@@H]1C=C(C(=O)O)[C@H](c2cccc(Cl)c2)N1S(=O)(=O)c1ccc(C)cc1`, for which the composite z-score in assay [1] was 0.514; in assay [2], 0.472; in assay [3], 0.692; in [5], 0.0519; in assay [6], 0.46; in assay [7] it was -0.527. Further, the composite z-score in [8] is -0.614; in assay [9], -0.785; in assay [10], 0.414; in assay [11], 1.2; in [13], -0.8; in [14], 0.875. For the same molecule, the composite z-score in [15] is 0.0755; in assay [16], -0.0758; in assay [17] it was 0.14; in [18], 0.527; in assay [19] it was 1.09; in [20], 0.105. The z-score in assay [4] was 0.608 (inactive); in assay [12], -0.54.

In the case of `C=C(C(=O)CC[C@@H](OC(=O)c1ccccc1-c1ccccc1C(=O)O)c1ccc(CO)o1)C(C)C`, the composite z-score in assay [1] was 1.07; in assay [2], -0.258; in assay [3], -0.532; in assay [5], 1.51; in assay [6], 0.913; in assay [7], -0.132. The composite z-score in [8] was 0.648; in [9], 1.12; in assay [10] it was 0.927; in assay [11] it was 0.476; in [13] it was 0.367; in assay [14], -0.236. The composite z-score in assay [15] is -0.86; in assay [16], -0.118; in [17], -0.349; in [18] it was -0.295; in assay [19], 1.27; in assay [20], 0.101. Moreover, the z-score is 0.88 (inactive) in [4] and -1.53 in assay [12].

Consider `O=C1NC(=O)C2C1C=CC(C(O)C1CCCCC1)N2Nc1ccccn1` (stereo not given), for which the composite z-score was 0.488 in assay [1]; 0.174 in assay [2]; 0.279 in [3]; 0.355 in [5]; -0.133 in assay [6]; 0.391 in assay [7]. Also, the composite z-score in assay [8] is 0.402; in assay [9], 0.254; in assay [10], 1.26; in assay [11] it was 0.657; in assay [13] it was 0.372; in assay [14], 0.5. The composite z-score in assay [15] was 0.469; in assay [16] it was -0.0478; in [17] it was 0.321; in assay [18] it was 0.69; in assay [19], -0.26; in assay [20], 0.353. Also, the values for the z-score in assay [4] and in [12] were 1.31 (inactive) and -0.442, respectively.

The record behind these values is PubChem BioAssay.
